For some of these results: Potency and affinity values are given separately. Activity calls are given as the source filed them. Entries that show only a call come without a potency. Unless noted, no rule for the calls is given here.
How the values were obtained:
[1] = antimalarial activity against Dd2 strain (AID 2302;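 active = growth inhibition above 50% at the single 2 µM test dose, taken to imply half-maximal potency below 2 µM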); details: P. falciparum Dd2 in RBCs, LDH growth readout, 72 h; at 2 µM; hits give high values
[2] = HepG2 cytotoxicity, primary screen, cytotoxicity control for P. falciparum antimalarial project, cell-based, ATP luminescence (AID 2303;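 active = inhibition above 50%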); details: HepG2 viability, 24-48 h, at 10 µM, hits give high values
[3] = target: L-lactate dehydrogenase (Plasmodium falciparum (isolate CDC / Honduras)) (UniProt Q27743); assay: PfLDH activity inhibition – cell lysate, 3D7 strain, counter-screen for P. falciparum growth inhibition project (AID 2304); details: P. falciparum 3D7 crude extract, LDH APAD/NBT absorbance; at 2 µM; hits give high values
L-lactate dehydrogenase (Plasmodium falciparum (isolate CDC / Honduras)), sequence (Q27743 whole entry, looked up): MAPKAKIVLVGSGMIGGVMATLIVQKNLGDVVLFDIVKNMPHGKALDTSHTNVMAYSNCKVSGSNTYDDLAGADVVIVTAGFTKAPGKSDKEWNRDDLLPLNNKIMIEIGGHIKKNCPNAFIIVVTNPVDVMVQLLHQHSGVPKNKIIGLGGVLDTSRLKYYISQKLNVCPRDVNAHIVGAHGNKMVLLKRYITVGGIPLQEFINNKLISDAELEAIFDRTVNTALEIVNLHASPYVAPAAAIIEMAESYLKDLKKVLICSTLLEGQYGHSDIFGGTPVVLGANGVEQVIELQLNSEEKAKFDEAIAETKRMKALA

[4] = inhibition of 3D7 malaria parasite growth – strain 3D7 (AID 2306); details: P. falciparum 3D7 erythrocytic growth, LDH absorbance, 72 h; at 2 µM; hits give high values
[5] = target: Calcium-dependent protein kinase 1 (Plasmodium falciparum (isolate 3D7)) (UniProt P62344); assay: PfCDPK1 kinase inhibitors, biochemical, TCAMS library (AID 1159585; cut-off not given, nearly all actives have IC50 up to about 0.98 µM;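 also: inhibitors leave more ATP so luminescence rises with inhibition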); details: recombinant PfCDPK1, Kinase-Glo ATP depletion luminescence
Calcium-dependent protein kinase 1 (Plasmodium falciparum (isolate 3D7)), sequence (P62344 whole entry, looked up): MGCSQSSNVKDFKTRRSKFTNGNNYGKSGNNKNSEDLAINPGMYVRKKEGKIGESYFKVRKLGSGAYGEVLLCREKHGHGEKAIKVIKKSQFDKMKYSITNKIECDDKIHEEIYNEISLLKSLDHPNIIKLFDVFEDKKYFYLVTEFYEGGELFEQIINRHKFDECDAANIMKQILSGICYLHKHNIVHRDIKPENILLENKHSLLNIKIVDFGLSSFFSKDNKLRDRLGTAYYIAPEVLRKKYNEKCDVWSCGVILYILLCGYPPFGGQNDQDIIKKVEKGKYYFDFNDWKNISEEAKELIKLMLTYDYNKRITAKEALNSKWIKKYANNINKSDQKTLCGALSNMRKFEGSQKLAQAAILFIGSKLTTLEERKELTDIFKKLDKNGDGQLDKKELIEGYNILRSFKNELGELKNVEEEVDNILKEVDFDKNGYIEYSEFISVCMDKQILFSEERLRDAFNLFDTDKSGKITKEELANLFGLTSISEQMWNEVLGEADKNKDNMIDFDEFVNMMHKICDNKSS

[6] = target: Plasmodium falciparum protein kinase 6 (PK6, PF3D7_1337100) (UniProt Q8IDW1); assay: PfPK6 kinase inhibitors, biochemical, TCAMS library (AID 1159586); details: recombinant PfPK6, Kinase-Glo ATP depletion luminescence
Plasmodium falciparum protein kinase 6 (PK6, PF3D7_1337100), sequence (Q8IDW1 1-305): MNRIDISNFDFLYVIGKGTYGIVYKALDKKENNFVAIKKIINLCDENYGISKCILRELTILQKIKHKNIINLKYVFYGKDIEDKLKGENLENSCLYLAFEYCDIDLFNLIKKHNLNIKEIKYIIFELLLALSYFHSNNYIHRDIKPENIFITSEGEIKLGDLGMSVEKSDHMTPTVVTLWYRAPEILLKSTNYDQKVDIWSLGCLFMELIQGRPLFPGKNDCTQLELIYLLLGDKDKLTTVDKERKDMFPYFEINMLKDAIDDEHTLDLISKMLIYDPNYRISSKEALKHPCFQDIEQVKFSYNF

[7] = target: Protein kinase 7 (PK7), Plasmodium falciparum 3D7 (PF3D7_0213400) (UniProt Q7YTF7); assay: inhibition of Plasmodium PK7 catalytic activity – biochemical, TCAMS antimalarial set, Kinase-Glo luminescence (AID 1159587); details: recombinant PfPK7, Kinase-Glo ATP depletion luminescence
Protein kinase 7 (PK7), Plasmodium falciparum 3D7 (PF3D7_0213400), sequence (Q7YTF7 1-343): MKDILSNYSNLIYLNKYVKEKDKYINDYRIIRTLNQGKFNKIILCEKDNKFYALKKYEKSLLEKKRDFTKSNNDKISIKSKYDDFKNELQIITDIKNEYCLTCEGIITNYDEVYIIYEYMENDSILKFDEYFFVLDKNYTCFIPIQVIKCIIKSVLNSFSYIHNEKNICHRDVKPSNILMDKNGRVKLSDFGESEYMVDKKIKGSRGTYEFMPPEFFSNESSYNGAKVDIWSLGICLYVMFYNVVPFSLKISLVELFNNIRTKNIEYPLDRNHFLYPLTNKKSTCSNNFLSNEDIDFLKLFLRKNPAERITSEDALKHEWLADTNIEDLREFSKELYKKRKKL

[8] = target: Calcium-dependent protein kinase 4 (Plasmodium falciparum (isolate 3D7)) (UniProt Q8IBS5); assay: PfCDPK4 kinase inhibitors, biochemical, TCAMS library (AID 1159588; cut-off not given, nearly all actives have IC50 up to about 0.91 µM); details: recombinant PfCDPK4, Kinase-Glo ATP depletion luminescence
Calcium-dependent protein kinase 4 (Plasmodium falciparum (isolate 3D7)), sequence (Q8IBS5 whole entry, looked up): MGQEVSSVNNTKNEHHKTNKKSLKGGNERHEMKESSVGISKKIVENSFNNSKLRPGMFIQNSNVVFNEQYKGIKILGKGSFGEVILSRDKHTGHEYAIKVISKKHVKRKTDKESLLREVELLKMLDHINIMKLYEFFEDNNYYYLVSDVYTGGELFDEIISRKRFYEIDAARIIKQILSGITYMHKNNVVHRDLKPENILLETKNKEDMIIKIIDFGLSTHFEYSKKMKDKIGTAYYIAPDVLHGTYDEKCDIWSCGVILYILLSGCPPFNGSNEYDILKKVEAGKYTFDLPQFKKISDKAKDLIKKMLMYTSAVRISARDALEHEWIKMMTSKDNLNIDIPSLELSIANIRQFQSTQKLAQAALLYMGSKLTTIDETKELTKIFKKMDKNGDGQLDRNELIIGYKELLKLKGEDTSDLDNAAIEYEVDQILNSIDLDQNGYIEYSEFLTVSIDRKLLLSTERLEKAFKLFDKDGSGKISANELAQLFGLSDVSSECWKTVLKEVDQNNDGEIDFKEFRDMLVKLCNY

SMILES	growth inhibition [1]	inhibition [2]	inhibition [3]	growth inhibition [4]	outcome [5]	outcome [6]	outcome [7]	outcome [8]
COc1ccc2ncc(F)c(CCN3CCC(NCc4cc(Br)c5c(c4)OCCO5)CC3)c2n1	94% (active)	26% (inactive)	-2% (inactive)	100% (active)	inactive	inactive	inactive	inactive
c1ccc2c(c1)CN(Cc1cc3ccccc3[nH]1)CC1(CCN(Cc3c[nH]c4cnccc34)CC1)O2	62% (active)	27% (inactive)	-3% (inactive)	101% (active)	inactive	inactive	inactive	inactive
O=C(Nc1ccccc1)c1cnc[nH]1	-1% (inactive)	-7% (inactive)	1% (inactive)	92% (active)	inactive	inactive	inactive	inactive
Fc1ccc2nc(-c3ccc(-c4ccc(CN5CCCCC5)cc4)cc3)[nH]c2c1	100% (active)	31% (inactive)	-3% (inactive)	98% (active)	inactive	inactive	inactive	inactive
O=C(/C=C/c1cccc(Br)c1)NCCCCCN1CCC(c2c[nH]c3ccccc23)CC1	15% (inactive)	38% (inactive)	0% (inactive)	100% (active)	inactive	inactive	inactive	inactive
FC(F)(F)c1ccc2nc(-c3ccc(-c4cccc(CN5CCN(c6ccncc6)CC5)c4)cc3)[nH]c2c1	99% (active)	82% (active)	2% (inactive)	101% (active)	inactive	inactive	inactive	inactive
COc1cc(C(=O)Nc2cccc(-c3nc4ccccc4[nH]3)c2)ccc1OC(C)=O	37% (inactive)	16% (inactive)	-4% (inactive)	83% (active)	inactive	inactive	inactive	inactive
CCOc1cc(C)ccc1NC1CCN(CCCCNC(=O)c2ccc(NC(=O)c3ccc(Cl)cc3)cc2)CC1	70% (active)	17% (inactive)	-2% (inactive)	101% (active)	inactive	inactive	inactive	inactive
CCc1cn(C)c2c(N3CCCC3=O)cc(C(=O)N[C@@H](Cc3ccccc3)[C@H](O)CNC(C)(C)CCCC(C)C)cc12	98% (active)	15% (inactive)	-4% (inactive)	97% (active)	inactive	inactive	inactive	inactive
CC(C)CNCc1cccc(-c2cccc(CN(CCN(C)C)C(=O)Nc3ccccc3)c2)c1	62% (active)	34% (inactive)	4% (inactive)	99% (active)	inactive	inactive	inactive	inactive
CC(C)NCc1ccc(-c2ccc(CN3CCCC(c4ccccc4)C3)cc2)c(C(=O)NCC2CCCCC2)c1 (stereo not given)	53% (active)	79% (active)	-3% (inactive)	97% (active)	inactive	inactive	inactive	inactive
O=C1COC2(CN1CC1CCN(Cc3ccc(O)c(Cl)c3)C1)c1ccccc1-c1ccccc12 (stereo not given)	50% (active)	6% (inactive)	1% (inactive)	93% (active)	inactive	inactive	inactive	inactive
CCN1CCN(c2cc(C)c3cc(NC(=O)C=Cc4cccc(OC)c4OC)ccc3n2)CC1	38% (inactive)	18% (inactive)	-3% (inactive)	99% (active)	inactive	inactive	inactive	inactive
CN1CCN(CCCN(Cc2cccc(-c3cccc(CNCc4ccc5c(c4)OCO5)c3)c2)C(=O)CCC2CCCC2)CC1	80% (active)	85% (active)	1% (inactive)	98% (active)	inactive	inactive	inactive	inactive
Cc1nnc2c(NC(=O)NC3CCCC3)cc3ccc(-c4cccc(CN(C)C)c4)cc3n12	25% (inactive)	42% (inactive)	3% (inactive)	90% (active)	inactive	inactive	inactive	inactive
CC1CN(Cc2cccc(F)c2)CCN1c1ccc(NC(=O)c2ccc(F)cc2)cc1 (stereo not given)	92% (active)	-2% (inactive)	-2% (inactive)	96% (active)	inactive	inactive	inactive	inactive
CCOC(=O)[C@H](Cc1cccc2ccccc12)NC(=O)[C@H](CCC(=O)OC(C)(C)C)NC(=O)c1ccc(N(C)Cc2cnc3nc(N)nc(N)c3n2)cc1	96% (active)	66% (active)	-2% (inactive)	93% (active)	inactive	inactive	inactive	inactive
CCOc1c(CNCCCNc2cc(=O)c3ccccc3[nH]2)cc(I)cc1OC	6% (inactive)	-4% (inactive)	2% (inactive)	91% (active)	inactive	inactive	inactive	inactive

SMILES	growth inhibition [1]	inhibition [2]	inhibition [3]	growth inhibition [4]	outcome [5]	outcome [6]	outcome [7]	outcome [8]
Cc1cc(C(=O)Nc2ccc3c(c2)CCN3C2CCN(Cc3csc4ccccc34)C2)no1 (stereo not given)	96% (active)	1% (inactive)	0% (inactive)	96% (active)	inactive	inactive	inactive	inactive
NC(=O)c1ccc(C(=O)Nc2cccc(-c3ccc(-c4nc5ccc(C(F)(F)F)cc5[nH]4)cc3)c2)cc1	31% (inactive)	35% (inactive)	-1% (inactive)	100% (active)	inactive	inactive	inactive	inactive
COc1cc2nc(N3CCN(c4nc(N)c5cc(OC)c(OC)cc5n4)CC3)nc(N)c2cc1OC	99% (active)	13% (inactive)	-4% (inactive)	101% (active)	inactive	inactive	inactive	inactive
Cc1cc(-c2ccnc(Nc3cccc(C#N)c3)n2)cc(C)c1O	54% (active)	50% (active)	5% (inactive)	88% (active)	inactive	inactive	inactive	inactive
COc1cc(CNC[C@@H](O)[C@H](Cc2ccccc2)NC(=O)c2cc(OC(C)C)cc(N3CCCS3(=O)=O)c2)cc(OC)c1	72% (active)	-1% (inactive)	0% (inactive)	97% (active)	inactive	inactive	inactive	inactive
N#Cc1ccc(N(CCNS(=O)(=O)c2cc(Br)c(Cl)s2)Cc2ccccc2C(F)(F)F)cc1C(F)(F)F	57% (active)	3% (inactive)	-1% (inactive)	92% (active)	inactive	inactive	inactive	inactive
CCCCN(Cc1cc(Cl)c(OCC)c(OC)c1)c1ccc(C(O)(C(F)(F)F)C(F)(F)F)cc1	97% (active)	5% (inactive)	-6% (inactive)	92% (active)	inactive	inactive	inactive	inactive
COc1ccc(CNc2nc(Nc3cccc(C#N)c3)nc(Nc3cccc(C#N)c3)n2)cc1Cl	83% (active)	-4% (inactive)	4% (inactive)	101% (active)	inactive	inactive	inactive	inactive
COc1cccc(C(C)(C)NC[C@@H](O)[C@H](Cc2ccccc2)NC(=O)c2cc(C3CCCC3)cc(N3CCCCS3(=O)=O)c2F)c1	99% (active)	16% (inactive)	7% (inactive)	99% (active)	inactive	inactive	inactive	inactive
COc1ccc(C=NNc2ccnc3cc(F)c(C)cc23)c2ccccc12	85% (active)	-6% (inactive)	3% (inactive)	101% (active)	inactive	inactive	inactive	inactive
N#Cc1cccc(COC(=O)C2=C(COc3ccccc3Cl)NC(=O)NC2c2c[nH]c3cnccc23)c1 (stereo not given)	-3% (inactive)	0% (inactive)	-1% (inactive)	99% (active)	inactive	inactive	inactive	inactive
CCCNC(=O)c1cncc(-c2cccc(CNC3Cc4ccccc4C3)c2)c1	2% (inactive)	-2% (inactive)	-3% (inactive)	100% (active)	inactive	inactive	inactive	inactive
Cc1ccc(F)cc1S(=O)(=O)NCC(C)c1ccc(NC(=O)Nc2cccc(F)c2)cc1 (stereo not given)	5% (inactive)	20% (inactive)	2% (inactive)	95% (active)	inactive	inactive	inactive	inactive
O=C(Cc1ccc(NC(=O)c2ccc(O)c(-c3ccc(Cl)c(Cl)c3)c2)cc1)NCCc1ccc(Cl)c(Cl)c1	88% (active)	-6% (inactive)	2% (inactive)	99% (active)	inactive	inactive	inactive	inactive
O=C(Nc1cccc(C(F)(F)F)c1)c1cccc(S(=O)(=O)NCC2CCCN2CC2CCCCC2)c1 (stereo not given)	2% (inactive)	6% (inactive)	0% (inactive)	97% (active)	inactive	inactive	inactive	inactive
COc1cc(OC)cc(-c2nn(-c3ccc([N+](=O)[O-])cc3C#N)c(=S)n2CC2CCCO2)c1 (stereo not given)	75% (active)	9% (inactive)	0% (inactive)	98% (active)	inactive	inactive	inactive	inactive
CCN1CCN(C(=O)NC(C(=O)N(C)Cc2ccc(-c3ccc(C(F)(F)F)cc3)cc2)c2cccs2)C(=O)C1=O (stereo not given)	95% (active)	-5% (inactive)	-1% (inactive)	99% (active)	inactive	inactive	inactive	inactive
